Consider 28 molecules from PubChem BioAssay AID2405 (Southern Research Specialized Biocontainment Screening …, 2010).

A number with no mark means an inactive call. The rule behind the calls is not given here.

The experiment is described as follows: RSV cytopathic effect inhibition in HEp-2 – cell-based, probe candidates (AID 2405). The conditions noted are these: HEp-2 cells, stronger effect = higher value; at 100 µM unless noted.
As to `CCN(CC)CCCNC(=S)N1CCN(c2nc(-c3ccc(F)cc3)cs2)CC1`, the maximum inhibition was 0.61% [at 0.2 µM].

As for `O=C(CSc1nc2cccc(F)c2c(=O)n1-c1ccccc1)Nc1ccc2c(c1)CCC2`, the maximum inhibition is 20.4%.

Take `OC1c2c(F)cccc2N=C2CCCN21` (stereo not drawn): the maximum inhibition is 0.86%.

As to `CCCCN(C(=O)c1ccccc1Cl)c1nc(-c2ccc(OC)cc2)cs1`, the maximum inhibition is 5.05% [at 25 µM].

With `Cc1cccc2nc3n(c(=O)c12)CCC3`, the maximum inhibition was 1.49% [at 25 µM].

In the case of `CCCN(C(=O)c1ccccc1Cl)c1nc(-c2ccc(OC)cc2)cs1`, the maximum inhibition was 14.1% [at 50 µM].

With `OC1c2cc(Cl)cc(Cl)c2N=C2CCCN21` (stereo not drawn), the maximum inhibition was 4.35%.

As to `CN(C)CCCNC(=S)N1CCN(c2nc(-c3ccccc3)cs2)CC1`, the maximum inhibition is 5.31% [at 25 µM].

Turning to `COc1ccc(-c2csc(N(CCCN(C)C)C(=O)c3ccccc3F)n2)cc1`, the maximum inhibition was 5.17%.

`COc1ccc(-c2csc(N(CCCN(C)C)C(=O)c3ccccc3Cl)n2)cc1`: the maximum inhibition is 0.91% [at 6.25 µM].

As to `CCCN1CCN(CCCNC(=O)c2cc3c(s2)-c2c(C)cccc2OC3)CC1`, the maximum inhibition is 0.38% [at 0.2 µM].

As for `Cc1cccc2c1-c1sc(C(=O)NCCCN3CCCC(C)C3)cc1CO2` (stereo not drawn), the maximum inhibition was 1.01% [at 0.78 µM].

Regarding `O=C(CSc1nc2ccccc2c(=O)n1-c1ccccc1)Nc1ccc2c(c1)CCC2`, the maximum inhibition is 18.8% [at 12.5 µM].

Consider `O=c1c2cc(I)ccc2nc2n1CCC2`, for which the maximum inhibition was 5.94%.

`OC1c2c(F)cccc2N=C2CCCCCN21` (stereo not drawn): the maximum inhibition is 1.87% [at 12.5 µM].

Take `COc1ccc(Cn2nc(C)cc2OC(=O)c2ccccc2)cc1`: the maximum inhibition was 0.91% [at 25 µM].

`Nc1ccc2nc3n(c(=O)c2c1)CCC3`: the maximum inhibition is 1.81% [at 12.5 µM].

Regarding `O=C(CSc1nc2ccccc2c(=O)n1-c1ccc(Cl)c(Cl)c1)Nc1ccc2c(c1)CCC2`, the maximum inhibition is 5.37%.

Consider `O=C(Nc1nc(-c2ccc(Cl)cc2)cs1)c1ccccc1Cl`, for which the maximum inhibition was 4.1%.

`O=C(Nc1nc(-c2ccc(Cl)cc2)cs1)c1ccccc1F`: the maximum inhibition is 3.06% [at 12.5 µM].

Consider `CC1CCCN(CCCNC(=O)c2cc3c(s2)-c2ccccc2OC3)C1` (stereo not drawn), for which the maximum inhibition is 3.5% [at 25 µM].

`Oc1ccccc1C(Nc1nccs1)c1ccc2cccnc2c1O` (stereo not drawn): the maximum inhibition is 4.97% [at 12.5 µM].

On to `OC1c2c(F)cccc2N=C2CCCCN21` (stereo not drawn), for which the maximum inhibition is 1.55% [at 12.5 µM].

Regarding `O=C(CSc1nc2ccccc2c(=O)n1-c1ccccc1F)Nc1ccc2c(c1)CCC2`, the maximum inhibition is 7.99% [at 12.5 µM].

`COc1cccc(-n2c(SCC(=O)Nc3ccc4c(c3)CCC4)nc3ccccc3c2=O)c1`: the maximum inhibition was 8.16%.

For the molecule `C=CCN(C(=O)c1ccccc1Cl)c1nc(-c2ccc(OC)cc2)cs1`, the maximum inhibition is 7.65%.

As to `CCN(CC)CCCNC(=S)N1CCN(c2nc(-c3ccccc3)cs2)CC1`, the maximum inhibition was 1.02% [at 0.2 µM].

On to `COc1ccccc1NC(=O)CSc1nc2ccccc2c(=O)n1-c1ccc(F)cc1`, for which the maximum inhibition is 3.44% [at 6.25 µM].
